Legend:
Assay in all cases: DAPPL (digital affinity profiling via proximity ligation, sequencing); 10 mM Tris-HCl pH 7.5, 50 mM NaCl, 1 mM DTT, 4% glycerol, room temperature, 30 min; GST-TFs on glutathione beads, 16-mer random dsDNA library, 0.1% formaldehyde crosslink after washing; high values mean tight binding
Conditions in all cases: protein: recombinant; tags: N-terminal GST; dsDNA, one strand shown
FEV = target: T1, FEV (Homo sapiens, UniProt Q99581 1-238)
T1 sequence: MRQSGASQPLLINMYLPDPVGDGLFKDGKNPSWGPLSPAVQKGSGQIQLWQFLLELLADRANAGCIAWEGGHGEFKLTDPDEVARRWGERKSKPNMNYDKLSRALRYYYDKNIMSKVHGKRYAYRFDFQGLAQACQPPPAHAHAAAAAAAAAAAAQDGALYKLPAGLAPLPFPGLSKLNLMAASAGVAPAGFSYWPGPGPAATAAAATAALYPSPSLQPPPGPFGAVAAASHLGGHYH
Summary of the method: (§1)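 After expression in yeast as GST fusions, human transcription factors were bound to glutathione beads, DNA-barcoded and mixed with a tag-only sample. The pools were incubated with 200 nmole of a 16-mer random double-stranded DNA library in Tris/NaCl/DTT/glycerol buffer (30 min, room temperature), washed and crosslinked with 0.1% formaldehyde. Proximity ligation with BsaI/T4 ligase ran for 1 h at 37 °C, before PCR amplification and sequencing on an Illumina NextSeq500. Binding signal is a hexamer's read frequency for a factor divided by its frequency for the tag-only sample.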

ETV5 = ETV5 (Homo sapiens, UniProt P41161 1-510)
ETV5, sequence (P41161 whole entry): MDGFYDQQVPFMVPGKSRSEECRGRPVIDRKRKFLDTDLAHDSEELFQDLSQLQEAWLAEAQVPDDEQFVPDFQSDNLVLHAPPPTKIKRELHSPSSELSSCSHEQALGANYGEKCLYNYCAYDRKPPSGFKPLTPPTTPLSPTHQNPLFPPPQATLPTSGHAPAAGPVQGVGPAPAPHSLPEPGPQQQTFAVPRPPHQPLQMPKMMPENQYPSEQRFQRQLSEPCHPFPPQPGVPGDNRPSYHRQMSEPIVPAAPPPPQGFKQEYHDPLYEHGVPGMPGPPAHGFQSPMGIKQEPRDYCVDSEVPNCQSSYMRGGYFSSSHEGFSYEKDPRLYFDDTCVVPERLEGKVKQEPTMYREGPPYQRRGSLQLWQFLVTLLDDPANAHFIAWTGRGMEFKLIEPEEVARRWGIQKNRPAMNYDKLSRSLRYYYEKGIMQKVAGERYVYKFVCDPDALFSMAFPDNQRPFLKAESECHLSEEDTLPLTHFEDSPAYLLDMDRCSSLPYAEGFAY
Summary of the method: as §1

SPIC = target: T2, SPIC (Homo sapiens, UniProt Q8N5J4 1-248)
T2 sequence: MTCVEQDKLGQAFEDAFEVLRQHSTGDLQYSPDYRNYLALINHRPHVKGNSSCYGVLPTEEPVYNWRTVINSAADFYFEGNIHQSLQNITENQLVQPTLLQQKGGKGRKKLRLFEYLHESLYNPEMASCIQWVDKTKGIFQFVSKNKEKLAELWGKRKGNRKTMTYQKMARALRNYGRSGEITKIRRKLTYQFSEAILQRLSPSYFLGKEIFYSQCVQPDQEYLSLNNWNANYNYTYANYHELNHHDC
Summary of the method: as §1

ELF4 = ELF4 (Homo sapiens, UniProt Q99607 1-663)
ELF4, sequence (Q99607 whole entry): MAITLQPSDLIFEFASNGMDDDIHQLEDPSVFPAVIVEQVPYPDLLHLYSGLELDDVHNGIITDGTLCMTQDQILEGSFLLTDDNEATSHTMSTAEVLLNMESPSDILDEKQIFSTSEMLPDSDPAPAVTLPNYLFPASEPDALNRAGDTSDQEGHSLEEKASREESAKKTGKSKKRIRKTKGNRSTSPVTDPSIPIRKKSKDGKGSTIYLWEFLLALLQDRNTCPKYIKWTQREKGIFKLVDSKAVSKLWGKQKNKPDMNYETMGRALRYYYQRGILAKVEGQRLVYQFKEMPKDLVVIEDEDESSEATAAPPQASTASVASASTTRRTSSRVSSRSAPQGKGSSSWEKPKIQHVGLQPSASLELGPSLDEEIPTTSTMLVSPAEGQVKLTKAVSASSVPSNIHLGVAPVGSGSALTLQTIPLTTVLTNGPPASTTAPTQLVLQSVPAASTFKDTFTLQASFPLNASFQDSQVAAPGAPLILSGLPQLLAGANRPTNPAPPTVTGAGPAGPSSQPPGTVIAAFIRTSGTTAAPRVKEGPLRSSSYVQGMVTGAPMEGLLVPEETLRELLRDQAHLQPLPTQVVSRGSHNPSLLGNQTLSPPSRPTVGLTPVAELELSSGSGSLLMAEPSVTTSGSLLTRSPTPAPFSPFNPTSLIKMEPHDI
Summary of the method: as §1

ELK4 = target: T3, ELK4 (Homo sapiens, UniProt P28324-2 1-405)
T3 sequence: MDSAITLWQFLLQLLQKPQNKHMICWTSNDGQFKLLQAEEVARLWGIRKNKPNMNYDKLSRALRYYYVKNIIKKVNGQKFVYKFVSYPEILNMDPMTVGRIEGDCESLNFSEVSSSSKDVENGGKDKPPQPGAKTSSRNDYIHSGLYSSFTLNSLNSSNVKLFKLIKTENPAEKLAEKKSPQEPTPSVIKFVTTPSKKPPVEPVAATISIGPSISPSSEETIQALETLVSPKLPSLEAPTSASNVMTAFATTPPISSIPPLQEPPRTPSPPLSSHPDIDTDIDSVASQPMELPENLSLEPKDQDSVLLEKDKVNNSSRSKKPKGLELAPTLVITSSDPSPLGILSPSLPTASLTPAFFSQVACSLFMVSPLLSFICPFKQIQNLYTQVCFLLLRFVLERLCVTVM
Summary of the method: as §1

ETV2 = target: T4, ETV2 (Homo sapiens, UniProt O00321 1-342)
T4 sequence: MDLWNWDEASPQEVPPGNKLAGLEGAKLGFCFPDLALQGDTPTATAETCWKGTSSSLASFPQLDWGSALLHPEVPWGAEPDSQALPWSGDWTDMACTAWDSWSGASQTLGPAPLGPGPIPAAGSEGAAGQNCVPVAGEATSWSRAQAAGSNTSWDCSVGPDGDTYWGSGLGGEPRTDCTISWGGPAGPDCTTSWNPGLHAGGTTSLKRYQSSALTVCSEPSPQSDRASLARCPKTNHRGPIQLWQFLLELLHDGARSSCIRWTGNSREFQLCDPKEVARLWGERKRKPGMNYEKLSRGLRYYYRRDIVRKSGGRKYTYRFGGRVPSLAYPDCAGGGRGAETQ
Summary of the method: as §1

ELF3 = target: T5, ELF3 (Homo sapiens, UniProt P78545 1-371)
T5 sequence: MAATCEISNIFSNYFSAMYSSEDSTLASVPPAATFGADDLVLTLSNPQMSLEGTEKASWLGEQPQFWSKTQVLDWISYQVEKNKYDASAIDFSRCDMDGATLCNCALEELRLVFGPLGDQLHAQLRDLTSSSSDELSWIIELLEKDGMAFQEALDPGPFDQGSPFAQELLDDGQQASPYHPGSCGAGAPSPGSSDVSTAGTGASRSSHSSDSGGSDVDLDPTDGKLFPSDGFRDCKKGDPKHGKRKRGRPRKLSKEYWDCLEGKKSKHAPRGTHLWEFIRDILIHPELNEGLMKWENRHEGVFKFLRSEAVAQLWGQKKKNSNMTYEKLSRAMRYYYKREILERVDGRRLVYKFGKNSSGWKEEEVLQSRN
Summary of the method: as §1

ETV1 = ETV1 (Homo sapiens, UniProt P50549 1-477)
ETV1, sequence (P50549 whole entry): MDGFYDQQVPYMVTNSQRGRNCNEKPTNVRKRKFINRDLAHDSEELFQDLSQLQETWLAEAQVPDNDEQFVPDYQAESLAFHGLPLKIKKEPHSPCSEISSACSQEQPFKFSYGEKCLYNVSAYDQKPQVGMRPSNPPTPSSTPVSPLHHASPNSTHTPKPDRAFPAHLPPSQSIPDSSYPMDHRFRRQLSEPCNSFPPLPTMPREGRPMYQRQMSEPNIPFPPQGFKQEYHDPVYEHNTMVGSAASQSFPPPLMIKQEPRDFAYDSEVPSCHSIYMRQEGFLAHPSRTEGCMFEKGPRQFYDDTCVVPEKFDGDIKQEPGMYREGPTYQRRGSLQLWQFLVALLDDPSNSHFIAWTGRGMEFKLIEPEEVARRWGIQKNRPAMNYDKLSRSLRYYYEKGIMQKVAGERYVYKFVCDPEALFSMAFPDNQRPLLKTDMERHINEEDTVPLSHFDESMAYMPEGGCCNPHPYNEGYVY
Summary of the method: as §1

ERF = target: T6, ERF (Homo sapiens, UniProt P50548 1-548)
T6 sequence: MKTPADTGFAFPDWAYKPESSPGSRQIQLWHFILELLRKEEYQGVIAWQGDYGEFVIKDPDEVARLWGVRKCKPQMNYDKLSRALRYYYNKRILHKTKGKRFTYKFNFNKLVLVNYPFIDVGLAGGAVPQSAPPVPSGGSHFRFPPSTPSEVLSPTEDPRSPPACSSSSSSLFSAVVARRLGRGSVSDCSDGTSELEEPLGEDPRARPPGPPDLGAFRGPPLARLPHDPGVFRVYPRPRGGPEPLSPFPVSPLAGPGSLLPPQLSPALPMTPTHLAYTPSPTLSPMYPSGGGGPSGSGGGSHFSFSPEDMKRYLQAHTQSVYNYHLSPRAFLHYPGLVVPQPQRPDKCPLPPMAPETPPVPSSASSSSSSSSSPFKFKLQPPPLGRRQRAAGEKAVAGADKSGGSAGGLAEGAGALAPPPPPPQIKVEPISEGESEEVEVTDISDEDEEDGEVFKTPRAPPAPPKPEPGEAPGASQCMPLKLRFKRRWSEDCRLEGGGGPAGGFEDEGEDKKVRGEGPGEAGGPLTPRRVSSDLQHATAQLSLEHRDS
Summary of the method: as §1

ETV3L = target: T7, ETV3L (Homo sapiens, UniProt Q6ZN32 1-361)
T7 sequence: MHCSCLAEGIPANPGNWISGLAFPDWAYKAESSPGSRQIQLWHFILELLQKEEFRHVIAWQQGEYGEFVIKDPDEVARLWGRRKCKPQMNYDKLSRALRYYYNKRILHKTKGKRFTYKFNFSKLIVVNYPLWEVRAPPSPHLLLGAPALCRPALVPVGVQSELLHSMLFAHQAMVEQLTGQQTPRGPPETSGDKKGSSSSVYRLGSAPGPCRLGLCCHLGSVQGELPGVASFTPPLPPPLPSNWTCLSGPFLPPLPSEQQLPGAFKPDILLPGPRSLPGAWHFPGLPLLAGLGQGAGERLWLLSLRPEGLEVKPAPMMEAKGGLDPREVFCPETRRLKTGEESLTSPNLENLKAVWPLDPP
Summary of the method: as §1

ETS2 = target: T8, ETS2 (Homo sapiens, UniProt P15036 1-469)
T8 sequence: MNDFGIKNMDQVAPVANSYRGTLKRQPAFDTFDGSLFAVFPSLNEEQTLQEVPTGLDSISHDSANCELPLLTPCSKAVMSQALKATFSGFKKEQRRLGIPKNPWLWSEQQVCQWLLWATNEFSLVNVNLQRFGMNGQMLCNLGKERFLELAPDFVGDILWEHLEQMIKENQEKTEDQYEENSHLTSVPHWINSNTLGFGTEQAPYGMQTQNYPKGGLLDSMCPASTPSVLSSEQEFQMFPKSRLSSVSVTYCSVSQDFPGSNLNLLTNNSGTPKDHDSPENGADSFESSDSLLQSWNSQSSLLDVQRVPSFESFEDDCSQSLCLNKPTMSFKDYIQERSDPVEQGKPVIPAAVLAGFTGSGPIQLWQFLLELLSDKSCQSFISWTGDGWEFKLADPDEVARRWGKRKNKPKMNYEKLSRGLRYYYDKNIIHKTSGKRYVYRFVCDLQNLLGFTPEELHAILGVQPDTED
Summary of the method: as §1

SPDEF = target: T9, SPDEF (Homo sapiens, UniProt O95238 1-335)
T9 sequence: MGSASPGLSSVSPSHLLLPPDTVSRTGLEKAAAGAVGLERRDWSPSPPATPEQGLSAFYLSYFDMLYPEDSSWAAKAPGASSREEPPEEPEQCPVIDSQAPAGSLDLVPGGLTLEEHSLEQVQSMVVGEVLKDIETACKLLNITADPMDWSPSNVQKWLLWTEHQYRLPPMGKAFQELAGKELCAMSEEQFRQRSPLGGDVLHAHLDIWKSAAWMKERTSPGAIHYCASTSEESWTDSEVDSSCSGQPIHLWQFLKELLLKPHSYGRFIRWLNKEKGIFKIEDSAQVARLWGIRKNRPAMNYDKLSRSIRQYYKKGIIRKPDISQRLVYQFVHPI
Summary of the method: as §1

ETV7 = target: T10, ETV7 (Homo sapiens, UniProt Q9Y603 1-341)
T10 sequence: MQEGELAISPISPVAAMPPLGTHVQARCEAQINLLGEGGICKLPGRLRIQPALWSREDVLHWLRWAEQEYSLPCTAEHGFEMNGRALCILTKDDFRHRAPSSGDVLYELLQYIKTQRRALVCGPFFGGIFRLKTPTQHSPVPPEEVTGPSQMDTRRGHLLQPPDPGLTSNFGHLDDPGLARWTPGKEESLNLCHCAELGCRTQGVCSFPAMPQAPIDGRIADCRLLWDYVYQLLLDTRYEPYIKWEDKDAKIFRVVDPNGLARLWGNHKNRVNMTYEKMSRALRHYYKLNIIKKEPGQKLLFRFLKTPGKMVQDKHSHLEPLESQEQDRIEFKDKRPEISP
Summary of the method: as §1

ELF5 = target: T11, ELF5 (Homo sapiens, UniProt Q9UKW6-2 1-255)
T11 sequence: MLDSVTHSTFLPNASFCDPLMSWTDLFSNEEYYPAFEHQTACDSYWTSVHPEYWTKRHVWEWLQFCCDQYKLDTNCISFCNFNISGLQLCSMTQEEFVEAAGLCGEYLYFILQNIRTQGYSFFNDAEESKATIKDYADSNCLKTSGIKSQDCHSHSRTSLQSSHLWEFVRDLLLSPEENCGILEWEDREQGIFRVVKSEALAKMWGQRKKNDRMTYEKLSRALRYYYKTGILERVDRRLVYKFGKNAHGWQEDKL
Summary of the method: as §1

ETV6 = ETV6 (Homo sapiens, UniProt P41212 1-452)
ETV6, sequence (P41212 whole entry): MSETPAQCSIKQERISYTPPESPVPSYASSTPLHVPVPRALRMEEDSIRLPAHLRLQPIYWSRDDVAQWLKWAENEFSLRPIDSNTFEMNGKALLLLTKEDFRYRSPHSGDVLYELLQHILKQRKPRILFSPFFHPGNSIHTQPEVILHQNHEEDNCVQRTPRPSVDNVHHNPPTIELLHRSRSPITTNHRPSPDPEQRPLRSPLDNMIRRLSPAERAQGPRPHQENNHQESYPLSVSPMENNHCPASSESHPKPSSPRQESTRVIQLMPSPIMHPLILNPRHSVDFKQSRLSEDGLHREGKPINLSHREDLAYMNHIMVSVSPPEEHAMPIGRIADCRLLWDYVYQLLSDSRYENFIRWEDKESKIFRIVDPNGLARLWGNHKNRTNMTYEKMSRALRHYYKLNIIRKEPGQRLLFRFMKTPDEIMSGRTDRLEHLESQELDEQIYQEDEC
Summary of the method: as §1

ETV3 = target: T12, ETV3 (Homo sapiens, UniProt P41162-2 1-143)
T12 sequence: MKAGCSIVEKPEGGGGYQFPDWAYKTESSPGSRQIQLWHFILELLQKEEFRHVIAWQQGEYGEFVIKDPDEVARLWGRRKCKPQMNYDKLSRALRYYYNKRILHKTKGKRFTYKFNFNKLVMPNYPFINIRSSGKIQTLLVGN
Summary of the method: as §1

| Sequence | binding signal (FEV) | binding signal (ETV5) | binding signal (SPIC) | binding signal (ELF4) | binding signal (ELK4) | binding signal (ETV2) | binding signal (ELF3) | binding signal (ETV1) | binding signal (ERF) | binding signal (ETV3L) | binding signal (ETS2) | binding signal (SPDEF) | binding signal (ETV7) | binding signal (ELF5) | binding signal (ETV6) | binding signal (ETV3) |
| --- | --- | --- | --- | --- | --- | --- | --- | --- | --- | --- | --- | --- | --- | --- | --- | --- |
| TTCAGT | 1.01 fold enrichment (6-mer frequency, TF over GST control) | 1.05 fold enrichment (6-mer frequency, TF over GST control) | 1.11 fold enrichment (6-mer frequency, TF over GST control) | 1.11 fold enrichment (6-mer frequency, TF over GST control) | 1.1 fold enrichment (6-mer frequency, TF over GST control) | 1.08 fold enrichment (6-mer frequency, TF over GST control) | 1.08 fold enrichment (6-mer frequency, TF over GST control) | 1.07 fold enrichment (6-mer frequency, TF over GST control) | 1.09 fold enrichment (6-mer frequency, TF over GST control) | 1.13 fold enrichment (6-mer frequency, TF over GST control) | 1 fold enrichment (6-mer frequency, TF over GST control) | 1.07 fold enrichment (6-mer frequency, TF over GST control) | 1.04 fold enrichment (6-mer frequency, TF over GST control) | 1.05 fold enrichment (6-mer frequency, TF over GST control) | 1.06 fold enrichment (6-mer frequency, TF over GST control) |  |
| CGTAAC | 1.09 fold enrichment (6-mer frequency, TF over GST control) | 1.1 fold enrichment (6-mer frequency, TF over GST control) | 1.27 fold enrichment (6-mer frequency, TF over GST control) | 1.23 fold enrichment (6-mer frequency, TF over GST control) | 1.13 fold enrichment (6-mer frequency, TF over GST control) | 1.12 fold enrichment (6-mer frequency, TF over GST control) | 1.18 fold enrichment (6-mer frequency, TF over GST control) | 1.13 fold enrichment (6-mer frequency, TF over GST control) | 1.09 fold enrichment (6-mer frequency, TF over GST control) | 1.08 fold enrichment (6-mer frequency, TF over GST control) | 1.15 fold enrichment (6-mer frequency, TF over GST control) | 1.17 fold enrichment (6-mer frequency, TF over GST control) | 1.07 fold enrichment (6-mer frequency, TF over GST control) | 1.12 fold enrichment (6-mer frequency, TF over GST control) | 1.06 fold enrichment (6-mer frequency, TF over GST control) | 1.16 fold enrichment (6-mer frequency, TF over GST control) |
